Reference: PubChem BioAssay (Tox21)
Several values for one entry are separate records, joined by “and”; a condition that tells them apart may be missing. Identical values can stand only once. Where a structure was tested more than once in an assay, its records may differ in their call. Activity calls are given as the source filed them. Calls follow the shape of the dose curve; as a rule, active = well fitted curve in the direction sought with a large enough effect in the repeat runs; inconclusive = weak or mixed curves; inactive = flat fitted curve, though single readings scatter.

Test: qHTS assay to test for compound auto fluorescence at 460 nm (blue) in HEK293 cells (AID 720678)
Conditions: blue autofluorescence 405/460 nm; series mostly up to 91.3 µM; fluorescence, % of triamterene: at the top concentration
From the text: National Center for Advancing Translational Sciences [NCATS]
NIH Chemical Genomics Center [NCGC]
U.S. Environmental Protection Agency [EPA]
National Institutes of Environmental Health Sciences [NIEHS]
National Toxicology Program [NTP]
U.S. Food and Drug Administration [FDA]
Compound auto fluorescence often interferes with screening of the compound library against various biological targets and signaling pathways. Some of these compounds may have fluorophoric properties. Such properties may interfere with the assay outputs resulting in false positives and/or negatives. To decrease such complications and ensure the compound activities are relevant in terms of biological response, the Tox21 10K compound library was screened for auto fluorescence.
From the fluorophores used as reporter signals in our screening assays, the auto fluorescence equivalencies of compounds against three fluorophores have been evaluated: Triamterene, Fluorescein and Rose Bengal sodium for blue, green and red fluorescence, respectively. The fluorescence intensities were measured using Excitation/Emission wavelengths at 405/460nm, 485/535nm and 540/590nm for blue, green and red labels, respectively. This assay includes the blue fluorescence data.
Tox21 Assay Protocol Summary:
2,000 HEK293 cells in 5 uL of culture medium containing 10% dialyzed FBS per well were dispensed into black wall/clear bottom 1536-well plates using a Multidrop Combi Dispenser (Thermo Scientific). The assay plates were incubated for 4-5 hr at 37C to allow cell attachment to the well bottom, followed by the transfer of 23 nL compound or DMSO vehicle by a pintool work station (Kalypsys, San Diego, CA). After the assay plates were incubated overnight at 37C and 5% CO2, fluorescence intensities in the assay plates were measured by an Envision (PerkinElmer, Shelton, CT) plate reader using three labels for measuring blue, green and red fluorescence at […] 460, 535 and 590nm respectively.
% is scaled to controls: 0 for no effect and ±100 for the full control effect; potency is read from the fitted curve at half-maximal effect; tags tell the direction and shape of the fitted curve or compound fluorescence and quenching.

Row | SMILES | fluorescence, % of triamterene | Potency
1 | CN(C)CC/C=C1\c2ccccc2COc2ccccc21 | 0.144% [at 46 µM] (inactive) | –
2 | CC(=O)/C(C)=C/C1C(C)=CCCC1(C)C (stereo not given) | 0.0236% (inactive) | –
3 | CC(O)C1CCCCC1 (stereo not given) | -0.137% (inactive) | –
4 | CCCCCOC(=O)COc1cc(N2C(=O)C3=C(CCCC3)C2=O)c(F)cc1Cl | 0.336% (inactive) | –
5 | CC(C)NCC(O)COc1ccc(CC(N)=O)cc1 (stereo not given) | -0.0012% (inactive) | –
6 | OC(CCN1CCCCC1)(c1ccccc1)C1CCCCC1 (stereo not given) | 0.025% [at 46 µM] (inactive) | –
7 | c1ccc(CNCc2ccccc2)cc1 | 0.0235% (inactive) | –
8 | Cc1ccc(C(C)c2ccc(C)c(C)c2)cc1C | 0.0207% (inactive) | –
9 | Nc1nc(N)c2nc(CNc3ccc(C(=O)N[C@@H](CCC(=O)O)C(=O)O)cc3)cnc2n1 | – | inactive and 39.8 µM [fluorescent] (active)
10 | Cc1ccc(C(N)=O)cc1N | 0.183% (inactive) | –
11 | COc1cc(C(C)(C)C)c(O)c(C(C)(C)C)c1 | 0.0259% (inactive) | –
12 | O=C=NC1CCC(CC2CCC(N=C=O)CC2)CC1 (stereo not given) | -0.0369% (inactive) | –
13 | CCOc1ccc(NC(=O)CC(C)=O)cc1 | 0.0614% (inactive) | –
14 | CCCC[C@H]1CN(CC2CCOCC2)C(=O)OC12CCN(C1(C)CCN(C(=O)c3c(C)ncnc3C)CC1)CC2 | 0.64% (inactive) | –
15 | CCOC(=O)C1=NN(c2ccccc2)C(=O)C1 | -0.0184% (inactive) | –
16 | C=Cc1c(C)c2cc3[nH]c(cc4nc(cc5nc(cc1[nH]2)C(C)=C5CCC(=O)O)C(CCC(=O)O)=C4C)c(C)c3C=C | -0.303% [at 46 µM] (inactive) | –
17 | COc1ccccc1OC(=O)Oc1ccccc1OC | 0.0103% [at 46 µM] (inactive) | –
18 | CCC(=O)OC(C)(C)C1CC=C(C)CC1 (stereo not given) | -0.0095% (inactive) | –
19 | O=C1CCCCCO1 | -0.111% (inactive) | –
20 | Cc1ncsc1CCO | 0.0601% (inactive) | –

Row | SMILES | fluorescence, % of triamterene | Potency
21 | S=C(S)NCCNC(=S)S | -0.0163% (inactive) | –
22 | Oc1ccc2c(c1)OCO2 | -0.314% (inactive) | –
23 | COC(=O)C(C)=O | 0.0615% (inactive) | –
24 | O=C(NN1CCCC1)NS(=O)(=O)c1ccc(Cl)cc1 | 0.0977% [at 46 µM] (inactive) | –
25 | Cc1occc1S | 0.264% (inactive) | –
26 | C=CC(=O)OCCOC(=O)CCC(=O)O | -0.179% (inactive) | –
27 | CNCC[C@@H](Oc1ccccc1C)c1ccccc1 | -0.0325% [at 46 µM] (inactive) | –
28 | CC(CN)CCCN (stereo not given) | 0.0004% (inactive) | –
29 | O=CNc1ccccc1 | -0.082% (inactive) | –
30 | O=C(O)Cc1sc(-c2ccccc2)nc1-c1ccc(Cl)cc1 | – | inactive
31 | CCCCOC(=O)c1ccccc1C(=O)OCC(CC)CCCC (stereo not given) | 0.0093% (inactive) | –
32 | O=c1[nH]cnc2ccccc12 | -0.189% [at 95.7 µM] (inactive) | –
33 | C=C(C)C(=O)OC(C)C | -0.0726% (inactive) | –
34 | Oc1ccc(O)c2c(O)cccc12 | -0.313% (inactive) | –
35 | Oc1ccc(C(O)CNCCCCCCNCC(O)c2ccc(O)c(O)c2)cc1O (stereo not given) | 1.4% [at 46 µM] (inactive) | –
36 | C=C(C)C(=O)OCCN(C)C | 0.0581% (inactive) | –
37 | CC(C)(C)c1ccc(OCC2CO2)cc1 (stereo not given) | -0.24% [at 95.7 µM] (inactive) | –
38 | CC(C)(C)c1cc(O)c(C(C)(C)C)cc1O | 0.0761% (inactive) | –
39 | CCN(CC)C(C)CN1c2ccccc2Sc2ccccc21 (stereo not given) | -0.0331% [at 18.6 µM] (inactive) | –
40 | NCc1ccccc1 | -0.477% (inactive) | –
